# High-throughput results: PubChem BioAssay, National Center for Advancing Translational Sciences (NCATS)
# Pf growth 48h – P. falciparum growth inhibition at 48 hours (one generation) | P. falciparum luciferase growth in erythrocytes, 48 h | Potency, µM (highest dose often 28.7 µM), for the others: top-dose activity change, negative = inhibition, usual class: inhibitors | 5.9% of 310,000 active | AID 504832; further: potency means the concentration at half of the fitted maximal effect; on the % scale 0 is the no-effect control and ±100 the full control effect
#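 Compounds are pin-transferred into medium, infected erythrocytes (2% hematocrit, 0.1% parasitemia final) are added, and plates sit one parasite generation at 37 C in 5% CO2. Detection reagent is then added and luminescence measured.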
# CHX counter – affects cycloheximide protein synthesis inhibition readout, counter-screen; cell reporter, cycloheximide protein synthesis inhibition counterscreen; max response, %; 12% of 300,000 active; in the data active means max response mostly above about 13%, no sharp cut-off; inactive means mostly below about 14%; further: read at 38.3 µM for the half of the compounds with a filed dose; 0% is about no effect
# Pf growth 96h – P. falciparum growth inhibition at 96 hour, primary screen for plastid delayed-death inhibitors; P. falciparum luciferase reporter growth, 96 h; Potency, µM (highest dose often 28.7 µM), inactives show at the highest dose activity change, negative = inhibition, usual class: inhibitors; 6.9% of 320,000 active; further: potency means the concentration at half of the fitted maximal effect; on the % scale 0 is the no-effect control and ±100 the full control effect
#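 Parasite growth measured via integrated firefly luciferase reporter in P. falciparum. Infected erythrocytes at 2% hematocrit, 0.05% parasitemia final were treated 96 hours at 37 C under 5% CO2, and luminescence was read.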
# Shiga inhibitor – blocks Shiga toxin action in Vero cells; Vero cells, Shiga toxin protein synthesis inhibition reporter; inhibition, % at 38.7 µM; 9.2% of 290,000 active; AID 2315; in the data active means inhibition mostly above about 28%, no sharp cut-off; inactive means mostly below about 43%; further: 0% is about no effect
# The depositor's hits bear a star; ? = inconclusive; nt = no result shown; [ ] = another dose, or the depositor's remark. Compounds with a hit are over-represented: about 21% of the library has one in this group of screens. Unless noted, the call rests on the fitted dose curve; in most records, active means well fitted inhibition curve with a large enough effect; inconclusive means small, poorly fitted or top-dose-only effect, or another doubt; inactive means no such curve, though single readings can be large or run the other way.
SMILES,Pf growth 48h,CHX counter,Pf growth 96h,Shiga inhibitor
CCN(CC)CCCNC(=O)c1ccc(N2CCCCC2)c(NS(=O)(=O)c2ccc(C)cc2)c1,?,-6,?,-7
Cc1ccc(C(=O)N(C)CC(=O)Nc2cccc(F)c2)cc1S(=O)(=O)N1CCCCC1,-5%,nt,-28%,nt
CCCCNS(=O)(=O)c1cc2c3c(c1)CCN3C(=O)CC2,25%,-6,69%,-2
CCOc1ccc(N2C(=O)CC(NC3CCN(C(=O)c4ccc(F)cc4)CC3)C2=O)cc1 (stereo not drawn),-4%,-1,31%,-9
COc1cc(C(=S)N2CCCC2)ccc1OCc1ccc(C)cc1,?,69*,?,81*
CCCOc1ccc(C(=O)NNC(=S)NC(=O)CC)cc1,?,18,15µM*,-16
COc1ccc(O)c(/C=C2/SC(=S)N(Cc3ccccc3)C2=O)c1,?,4,35%,12
O=C(Nc1nnc(S(=O)(=O)N2CCOCC2)s1)c1ccccc1,3%,11*,5%,22
O=C(O)c1ccccc1NCc1cccs1,1%,-3,-91%,nt
CCc1ccc(N2C(=O)Cc3c2nc(N)c(C#N)c3N)cc1,153%,23*,nt,114*
Cc1ccc(S(=O)(=O)N2CCC(C(=O)NC3CC3)CC2)cc1,2.3µM*,-4,5%,-8
O=C(COc1ccccc1)Nc1nnc(S(=O)(=O)Nc2ccccc2)s1,38%,-3,2%,-2
COc1cc(C(O)CO)ccc1OS(=O)(=O)O (stereo not drawn),-5%,nt,8%,nt
O=C(CSc1nc2ccsc2c(=O)n1Cc1ccc(C(=O)O)cc1)NCc1ccco1,-10%,-5,-13%,-15
O=C(CN1C(=O)CSc2ncccc21)Nc1ccccc1F,10%,11,7%,-1
O=C(CC(Cc1ccccc1)C(=O)O)Nc1cccc(C(F)(F)F)c1 (stereo not drawn),-22%,-2,?,-1
CC(C)C(=O)NCc1cc(-c2ccccc2)no1,-41%[5.75 µM],-4,5.2µM*,-12
O=[N+]([O-])c1cc(C(F)(F)F)ccc1NC1CCN(Cc2ccccc2)C1 (stereo not drawn),-8%,-1,?,-17
Cn1c(NCc2ccccc2)nc2c1c(=O)n(Cc1ccccc1)c(=O)n2C,7.4µM*,-4,3.7µM*,13
COc1ccc(C(=O)NC(C)CCc2ccccc2)c(O)c1 (stereo not drawn),?,30*,?,68*
COc1cccc(-c2cccc(NC(=O)C3CCN(Cc4ccon4)CC3)c2)c1,1%,-4,?,-1
c1ccc(Nc2cccc(Nc3ccccc3)n2)cc1,nt,34*,-55%,55*
CCn1ccc(-c2ccccc2)c(C#N)c1=O,14%,-3,-16%[1.15 µM],2
Cc1cc(C)nc(Sc2ncnc3c2oc2ccccc23)n1,?,28,?,50*
Cc1ncc([N+](=O)[O-])n1CC(=O)Nc1ccc(F)cc1F,0%,3,72%,26
SMILES,Pf growth 48h,CHX counter,Pf growth 96h,Shiga inhibitor
O=C(NCCC(=O)N(CCc1ccccc1)Cc1ccccc1)c1ccc(Br)cc1,?,nt,13µM*,nt
CN(C(=O)CSc1nnc(Nc2ccccc2)s1)c1c(N)n(Cc2ccccc2)c(=O)[nH]c1=O,-20%,29*,nt,97
O=C(N/N=C/c1ccccc1Cl)C1CC1,1%,6,19%,-2
CCCCCC(=O)NNC(=O)c1ccc(F)cc1,9%,-3,28%,-16
O=[N+]([O-])c1ccccc1/C=N/NC1=NCCCCC1,135%,77*,69%,43*
O=C(NCC1CCCCC1)c1ccc(F)cc1Cl,58%,57*,?,89*
CN1CCN(S(=O)(=O)c2ccc(Oc3ccc(F)c(Cl)c3)nc2)CC1,4%,-7,30%,8
Cc1cc2c(s1)c1cnn(Cc3ccc(C)c(F)c3F)c(=O)c1n2C,nt,-7,nt,-5
CCN1C(=S)N[C@@H](CCc2ccccc2)C(C(=O)OC)=C1C,?,-1,9.3µM*,-4
Cc1ccccc1OCC(O)CNC1CCC(NCC(O)COc2ccccc2C)CC1 (stereo not drawn),0.93µM*,-12,3.7µM*,-22
COc1ccccc1C(CNc1ccc(S(=O)(=O)N2CCCC2)cc1[N+](=O)[O-])N(C)C (stereo not drawn),-19%,-5,?,-10
OC(COc1ccc2ccccc2c1)CN1CCCC1 (stereo not drawn),4%,18*,31%,37
O=C(COc1ccc(Cl)cc1)NCc1nnc(SCC(=O)c2ccccc2)o1,-6%,-3,4.1µM*,-6
CS(=O)(=O)N(CC(=O)N1CCCCC1)c1sc2c(c1C#N)CCCC2,-23%,1,-30%,16
Brc1ccc(-c2csc(/N=C/N3CCCC3)n2)cc1,222%,68*,96%,67*
CCOC(=O)Cn1c(S(=O)(=O)Cc2ccc(F)cc2)nc(-c2ccccc2)c1-c1ccccc1,13µM*,3,9.3µM*,-3
O=C1NCCC/C1=N\Nc1ccc(Br)cc1,35%,8.2*,82%,49
COc1cc2c(cc1OC)CN(C(=O)CSc1nc(C)cc(C)c1C#N)CC2,?,-2,6.6µM*,-3
CCOc1ccccc1NC(=O)Cn1c(=O)n(CCC(=O)NC2CCCC2)c(=O)c2ccccc21,nt,-3,?,-14
COc1ccc(-n2nc(C(=O)N(C)C)nc2-c2ccccc2)cc1,16%,-1,9.3µM*,-6
COC(=O)c1ccc(NC(=O)C(=O)c2cn(CC(=O)N3CCOCC3)c3ccccc23)cc1,14%,-11,?,-2
CC(=O)Nc1cc(NC(C)=O)cc(-c2nc3ccccc3[nH]2)c1,-19%,2,10µM*,-2
Cc1cccc(-c2nnc3sc(-c4ccccc4C)nn23)c1,?,11,nt,46*
N/C(Cc1ccc(Cl)cc1Cl)=N\OC(=O)Cc1cccs1,25%,36*,-3%,51*
Oc1ccc2n[nH]nc2c1,2%,-5,-11%,-14
SMILES,Pf growth 48h,CHX counter,Pf growth 96h,Shiga inhibitor
CCn1ccnc1CN(C)C(=O)c1ccc(OC2CCN(CCc3ccccc3)CC2)cc1,-20%,8,?,-8
COc1cc(/C=C(\C#N)c2[nH]nc(N)c2C#N)cc(OC)c1O,nt,-1,nt,-7
COc1cccc(CNC(=O)c2cc(=O)[nH]c3ccc(S(=O)(=O)N4CCOCC4)cc23)c1,-11%,nt,11%,nt
COc1ccc(OCC(O)CNC(=O)/C=C/c2cccc([N+](=O)[O-])c2)cc1 (stereo not drawn),-7%,7,246%,-8
CC1CN(CCCCSc2ccc(Cl)cc2)CC(C)O1 (stereo not drawn),-2%,-3,3%,nt
COc1ccccc1CCNC(=O)CN1C(=O)c2ccccc2S1(=O)=O,-9%,nt,28%,nt
CCOc1cc(/C=C/C(=O)c2ccc(C)cc2)ccc1OCC(=O)N(C)C,?,-1,?,19
COc1cccc(C(=O)Nc2cccc(NC(C)=O)c2)c1,31%,11,?,29
O=C(NCCc1ccccc1)/C(=C\c1ccccc1)NC(=O)c1ccco1,?,1,-11%,-8
O=C(Nc1ccc(N2CCOCC2)cc1)c1cc(F)c(F)cc1Cl,33%,35*,10%,56*
